Hits are enriched below; roughly 10% of the tested compounds scored in any of these assays.
hNpr1 antagonist = Natriuretic polypeptide receptor (hNpr1) antagonism - Primary qHTS; Atrial natriuretic peptide receptor 1 (Homo sapiens), P16066; HEK293 hNpr1 GloSensor cGMP, ANP-stimulated luminescence; Potency, µM (titrated, usually from 46.3 µM), for the others: at the highest dose activity change, negative = inhibition, hits mostly inhibitors; hit rate 1.6% among 76,000; calls by dose curve; further: potency means the concentration at half of the fitted maximal effect; on the % scale 0 is the no-effect control and ±100 the full control effect; nearly all actives have a fitted effect of over 60% in size
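Compound pre-incubated 30 min at room temperature on GloSensor-loaded HEK293 cells stably carrying hNpr1 and the pGS-40F cGMP biosensor. Stimulation uses hNppA at 0.1 nM final; luminescence is taken at baseline and 20 min post-agonist.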
HEK cytotox = Cytotoxic Profiling in HEK 293 Cell Line of Diverse Libraries Using Quantitative High-Throughput Screening; HEK 293 viability, ATP luminescence (CellTiter-Glo), 48-72 h; hit rate 6.6% among 94,000; Potency, µM (titrated, usually from 115 µM), for inactives: at the highest dose activity change, negative = cytotoxicity, usual class: inhibitors; further: potency means the concentration at half of the fitted maximal effect; on the % scale 0 is the no-effect control and ±100 the full control effect; nearly all actives have a fitted effect of over 60% in size
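250 HEK 293 cells/well; compound by pintool; incubated 48 or 72 hr at 37 degree Celsius; CellTiter-Glo added, 10 min RT, luminescence imaged.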
GPT2 inhibitor = Primary qHTS assay for inhibitors of Glutamate pyruvate transaminase 2 (GPT2); Alanine aminotransferase 2 (Homo sapiens), Q8TD30; Recombinant GPT2, coupled pyruvate oxidase/HRP Amplex Red fluorescence; Potency, µM (highest dose often 57.7 µM), without a hit: at the highest dose activity change, negative = inhibition, hits mostly inhibitors; hit rate 0.25% among 100,000; AID 1671188, 2021; further: potency means the concentration at half of the fitted maximal effect; on the % scale 0 is the no-effect control and ±100 the full control effect; nearly all actives have a fitted effect of over 60% in size
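Recombinant GPT2 (10ng/uL) with 250uM a-KG and 2mM L-alanine, 30 min at room temperature, in HEPES pH 7.5 buffer. Pyruvate detected by pyruvate oxidase/HRP/Amplex Red fluorescence after 30 min in the dark; AOA (50uM) as positive control.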
Luciferase inh = Firefly luciferase inhibition profiling of diverse chemical library using quantitative high-throughput screening; Luciferin 4-monooxygenase (Photinus pyralis), P08659; purified P. pyralis luciferase, luminescence, biochemical; Potency, µM (series often up to 115 µM), hits mostly inhibitors; hit rate 2.5% among 76,000; AID 1347043, 2019; further: potency means the concentration at half of the fitted maximal effect; on the % scale 0 is the no-effect control and ±100 the full control effect; nearly all actives have a fitted effect of over 65% in size
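Luminescence read by CCD imaging after purified firefly luciferase (10nM final) was added to substrate buffer holding 10uM D-luciferin and 10uM ATP, pH 7.5, pre-dosed with compound.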
3T3 cytotox = Cytotoxic Profiling in NIH 3T3 Cell Line of Diverse Libraries Using Quantitative High-Throughput Screening | AID 1345082, 2018 | hit rate 4.3% among 94,000 | NIH 3T3 viability, CellTiter-Glo ATP luminescence, 48-72 h | Potency, µM (titrated, usually from 96.7 µM), without a hit: at the top dose activity change, negative = cytotoxicity, usual class: inhibitors; further: potency means the concentration at half of the fitted maximal effect; on the % scale 0 is the no-effect control and ±100 the full control effect; nearly all actives have a fitted effect of over 55% in size
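Cells were seeded at 400 per well, treated with pin-transferred compound, and kept 48 or 72 hr at 37 °C before CellTiter-Glo addition and luminescence imaging of cellular ATP.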
NPR1 antag cnf = Natriuretic polypeptide receptor (hNpr1) antagonism - Confirmation. Potency, µM (top dose mostly 57.6 µM), without a hit: top-dose activity change, negative = inhibition, most hits filed as inhibitors. HEK293 hNpr1 cGMP GloSensor luminescence, ANP-stimulated. hit rate 76% among 1,400. shares compounds with hNpr1 antagonist; calls by dose curve; further: potency means the concentration at half of the fitted maximal effect; nearly all actives have a fitted effect of over 70% in size
NPR2 antag = Natriuretic polypeptide receptor (hNpr2) antagonism - Subtype selectivity assay | shares compounds with hNpr1 antagonist | HEK293 hNpr2 GloSensor cGMP luminescence, CNP-stimulated | Potency, µM (doses to about 57.6 µM), without a hit: top-dose activity change, negative = inhibition, usual class: inhibitors | hit rate 67% among 1,400 | AID 1347046, 2019; calls by dose curve; further: potency means the concentration at half of the fitted maximal effect; nearly all actives have a fitted effect of over 70% in size
Target sequence (P20594 whole entry, looked up): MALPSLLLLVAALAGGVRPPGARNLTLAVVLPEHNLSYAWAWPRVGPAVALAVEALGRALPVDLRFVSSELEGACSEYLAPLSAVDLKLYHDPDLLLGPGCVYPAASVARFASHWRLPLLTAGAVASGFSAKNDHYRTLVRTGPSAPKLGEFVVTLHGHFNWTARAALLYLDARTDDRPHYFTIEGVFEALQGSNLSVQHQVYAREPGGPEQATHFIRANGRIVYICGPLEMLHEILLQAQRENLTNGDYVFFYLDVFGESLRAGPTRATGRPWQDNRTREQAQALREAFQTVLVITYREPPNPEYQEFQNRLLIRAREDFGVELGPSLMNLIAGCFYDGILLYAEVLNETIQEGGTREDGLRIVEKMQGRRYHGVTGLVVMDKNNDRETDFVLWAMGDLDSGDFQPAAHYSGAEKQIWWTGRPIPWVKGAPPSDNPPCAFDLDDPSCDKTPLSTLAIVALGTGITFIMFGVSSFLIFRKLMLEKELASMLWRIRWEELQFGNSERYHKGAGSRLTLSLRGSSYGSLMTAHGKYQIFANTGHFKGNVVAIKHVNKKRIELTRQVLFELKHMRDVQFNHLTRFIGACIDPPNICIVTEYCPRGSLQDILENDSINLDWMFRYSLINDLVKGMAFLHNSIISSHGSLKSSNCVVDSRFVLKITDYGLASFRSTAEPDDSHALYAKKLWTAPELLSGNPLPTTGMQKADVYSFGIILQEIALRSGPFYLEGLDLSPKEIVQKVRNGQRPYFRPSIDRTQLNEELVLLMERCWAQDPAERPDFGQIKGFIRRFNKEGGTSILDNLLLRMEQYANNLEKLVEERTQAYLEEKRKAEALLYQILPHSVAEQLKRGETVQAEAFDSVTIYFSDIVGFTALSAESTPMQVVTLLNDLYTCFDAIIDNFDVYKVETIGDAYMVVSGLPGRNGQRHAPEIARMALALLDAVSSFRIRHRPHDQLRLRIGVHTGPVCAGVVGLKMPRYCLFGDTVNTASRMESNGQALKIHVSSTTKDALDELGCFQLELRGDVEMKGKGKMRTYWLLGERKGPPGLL
FLuc inh counter = Natriuretic polypeptide receptor (hNpr1) antagonism - Confirmation firefly luciferase (FLuc) inhibition counterscreen; shares compounds with hNpr1 antagonist; purified FLuc enzyme, luminescence, Km substrate; Potency, µM (titrated, usually from 57.6 µM), without a hit: at the top dose activity change, negative = inhibition, hits mostly inhibitors; hit rate 0.7% among 1,400; further: potency means the concentration at half of the fitted maximal effect; series mostly up to about 58 µM; 0% is about no effect
GloSensor ctrl = Natriuretic polypeptide receptor (hNpr1) antagonism - Counterscreen GloSensor control cell line; Potency, µM (highest dose often 57.6 µM), for inactives: at the top dose activity change, negative = inhibition, hits mostly inhibitors; shares compounds with hNpr1 antagonist; HEK293 GloSensor cGMP, SNP-stimulated, luminescence; hit rate 69% among 1,400; calls by dose curve; further: potency means the concentration at half of the fitted maximal effect; on the % scale 0 is the no-effect control and ±100 the full control effect; nearly all actives have a fitted effect of over 70% in size
GPT2 conf = Confirmatory qHTS assay for inhibitors of Glutamate pyruvate transaminase 2 (GPT2) | AID 1671187, 2021 | hit rate 90% among 95 | shares compounds with GPT2 inhibitor | Potency, µM, hits mostly inhibitors | GPT2 enzyme, coupled Amplex Red pyruvate fluorescence
The depositor's hits bear a star; i = inactive; ? = inconclusive; · = no result shown; ! = a repeat was not active; [ ] = another dose, or the depositor's remark. Unless noted, the call rests on the fitted dose curve; in most records, active means well fitted curve in the direction sought with a large enough effect; inconclusive means small, poorly fitted or top-dose-only effect, or another doubt; inactive means no such curve, though single readings can be large; an effect the other way counts as inactive or inconclusive.

SMILES | hNpr1 antagonist | HEK cytotox | GPT2 inhibitor | Luciferase inh | 3T3 cytotox | NPR1 antag cnf | NPR2 antag | FLuc inh counter | GloSensor ctrl | others
CCOC(=O)[C@H]1CN(C(=O)c2ccc(C)cc2)[C@]2(C)C(=O)Nc3ccccc3[C@H]12 | · | ? | 2%[27.3 µM] | · | -27%[46.1 µM] | · | · | · | ·
COc1ncc(-c2cnc3[nH]cc(CC(=O)N4CCN(C)CC4)c3c2)cn1 | -12%[70.6 µM] | i | i | i | ? | · | · | · | ·
CC(C)CCN1CCC(N2CCN(C(=O)Cc3ccccc3F)CC2)C1=O (stereo not given) | -1% | -5% | 0% | i | -13% | · | · | · | ·
O=C1Nc2ccccc2C12CCN(Cc1ccc(C(F)(F)F)cc1)CC2 | · | ? | -13% | · | ? | 24µM* | 24µM* | -1% | 24µM*
CCC(CC)c1cc([C@H]2CN3CC[C@H]2C[C@@H]3CNS(=O)(=O)c2cccs2)nc(-c2ccncc2)n1 | 14µM* | ? | i | i | 20µM* | 22µM* | 11µM* | 5% | -15%
COc1cc2c(cc1Oc1ccccc1)NC(=O)C21CCN(c2cnccn2)CC1 | -21%[70.6 µM] | ? | -2%[88.5 µM] | i | ? | ? | ? | 3%[86.2 µM] | ?
CC(C)CCN1CCC(N2CCN(C(=O)COc3ccccc3)CC2)C1=O (stereo not given) | 3% | i | -8% | i | 1% | · | · | · | ·
c1ccc2c(c1)Nc1ccccc1S2 | · | · | 11µM*! | · | · | · | · | · | · | GPT2 conf=2.8*
CC(C)C(=O)N1[C@H]2CC[C@@H]1c1cnc(-c3ccc(F)cc3)nc1C2 | 22µM* | ? | -3% | i | -28% | 19µM* | 22µM* | 1% | 19µM*
Cn1cccc1C(=O)N1[C@H]2CC[C@@H]1c1cnc(-c3ccc(F)cc3)nc1C2 | 10µM* | 16µM* | i | i | ? | 12µM* | 15µM* | 2% | 14µM*
COc1cc2c(cc1OCc1ccccc1)NC(=O)C21CCN(Cc2ccncc2)CC1 | ? | ? | 1%[88.5 µM] | i | ? | · | · | · | ·
Cn1nc(-c2cccs2)cc1[C@H]1CN2CC[C@H]1C[C@@H]2CNC(=O)NCc1ccccc1 | 0% | -15% | -4% | i | -30% | · | · | · | ·
COc1cc2c(cc1CCc1ccccc1)N(C(=O)CC(C)C)CC21CCN(C(C)=O)CC1 | 2% | ? | -20% | i | ? | · | · | · | ·

Screening data: PubChem, National Center for Advancing Translational Sciences (NCATS)
